Results from paper PMC4336329 (PLoS ONE, 2015).
The campaign covered roughly 310,000 compounds. About 14,000 (4.5%) showed an effect of 50% or more. Effects have a minus sign here. This excerpt belongs to a sample that is enriched for strong results.

The compounds below were run against human ether-à-go-go-related gene (hERG) potassium channel (human, UniProt Q12809) (assay: primary screen, population patch clamp on CHO cells stably expressing hERG; higher = less effect of the substance).
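Further: peak tail current of the secondary pulse compared with the same well before compound.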

Sequence of human ether-à-go-go-related gene (hERG) potassium channel (Q12809 whole entry, looked up): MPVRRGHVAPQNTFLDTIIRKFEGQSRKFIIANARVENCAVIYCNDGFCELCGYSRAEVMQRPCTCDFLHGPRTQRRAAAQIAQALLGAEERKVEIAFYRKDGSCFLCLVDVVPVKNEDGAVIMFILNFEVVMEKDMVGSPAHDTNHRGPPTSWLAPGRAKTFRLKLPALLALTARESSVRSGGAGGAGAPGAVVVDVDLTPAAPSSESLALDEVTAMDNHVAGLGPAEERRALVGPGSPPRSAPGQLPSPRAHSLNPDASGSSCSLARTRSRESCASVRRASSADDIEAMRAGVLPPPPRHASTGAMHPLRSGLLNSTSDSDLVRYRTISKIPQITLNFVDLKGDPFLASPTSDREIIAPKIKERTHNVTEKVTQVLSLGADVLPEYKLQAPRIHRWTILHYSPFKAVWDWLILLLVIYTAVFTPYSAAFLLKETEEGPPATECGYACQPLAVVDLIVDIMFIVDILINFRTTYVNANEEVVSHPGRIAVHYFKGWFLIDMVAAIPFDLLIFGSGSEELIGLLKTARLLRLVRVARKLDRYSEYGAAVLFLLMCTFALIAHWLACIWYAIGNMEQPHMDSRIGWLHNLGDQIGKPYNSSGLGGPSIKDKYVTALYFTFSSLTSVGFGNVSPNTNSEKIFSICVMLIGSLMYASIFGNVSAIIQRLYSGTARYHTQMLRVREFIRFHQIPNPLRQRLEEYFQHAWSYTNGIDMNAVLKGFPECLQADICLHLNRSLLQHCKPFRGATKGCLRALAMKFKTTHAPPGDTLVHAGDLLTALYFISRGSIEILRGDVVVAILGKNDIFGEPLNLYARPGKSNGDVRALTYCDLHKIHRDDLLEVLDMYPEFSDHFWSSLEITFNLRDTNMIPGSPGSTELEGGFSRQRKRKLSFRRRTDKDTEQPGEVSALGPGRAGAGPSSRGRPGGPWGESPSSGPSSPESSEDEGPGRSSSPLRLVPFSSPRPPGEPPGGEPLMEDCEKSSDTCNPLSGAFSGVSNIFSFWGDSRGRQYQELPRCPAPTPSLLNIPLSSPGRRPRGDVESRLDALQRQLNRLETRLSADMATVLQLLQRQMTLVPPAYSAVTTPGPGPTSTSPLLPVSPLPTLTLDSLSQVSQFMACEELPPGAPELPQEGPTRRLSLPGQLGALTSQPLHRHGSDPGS

Compound	hERG current change (%, negative = inhibition) at 10uM [%]
O=C(CC1SC(=Nc2ccccc2F)N(CCN2CCOCC2)C1=O)Nc1ccc(F)cc1F (stereo not shown)	-13.1
O=C1CC2(CCCCC2)Oc2ccc(F)cc21	-4.03
CCN(CC)CCn1c2c(c(SCC(=O)Nc3nccs3)nc1=O)CCCC2	-59.5
O=C(COC(=O)[C@@H]1CCCN1S(=O)(=O)c1ccc(Cl)cc1)NC1CCS(=O)(=O)C1 (stereo partly shown)	-14.7
CCCNC(=O)C1(CC2CC(c3ccccc3)=NO2)CCN(C(=O)c2cc(OCC)c(OCC)c(OCC)c2)CC1 (stereo not shown)	-34.6
CCOC(=O)c1[nH]ncc1CN1CCCC(C(=O)c2cccc3ccccc23)C1 (stereo not shown)	-45.8
O=C(c1ccc(Cl)cc1)N1CCC2(CC1)OCCO2	13.2
COc1ccc(N=C2SC(C(=O)O)CC(=O)N2C)cc1 (stereo not shown)	1.4
Br.CCCCn1c(=N)n(CC(=O)O)c2ccccc21	22.4
CCn1c2ccccc2c2cc(NC(=O)c3cccc([N+](=O)[O-])c3C)ccc21	7.76
C=CCN(C(=O)CCC(=O)Nc1cc(C)on1)C(C(=O)NC1CCCC1)c1ccc(C)cc1 (stereo not shown)	0.416
CN(C)CC/C=C1/c2cc(F)ccc2Sc2ccc(Cl)cc21.Cl	-34.5
CCOc1cc(C#N)ccc1OCC(=O)N1CCN(C(=O)c2cccs2)CC1	-67.7
Cc1ccc(OCCC(=O)OCC(=O)Nc2ccc3[nH]c(=O)[nH]c3c2)cc1	-20.3
Cc1cccn2c(=O)c3cc(C(=O)N4CCOCC4)n(C)c3nc12	-32.1
COc1ccc(OC)c(Nc2c3ccccc3nc3ccccc23)c1	-11
Cc1cccn2c(=O)nc(SCC(=O)N3CC(C)OC(C)C3)nc12 (stereo not shown)	1.96
CN(C)CC/C=C1/c2ccccc2Sc2ccc(Cl)cc21	-8.11
Cc1cc(C)n(-c2nc(NCCCN(C)C)c3c4c(sc3n2)CCCC4)n1	-65.2
COCCCNC(=O)CN1CCN(Cc2ccc(Cl)cc2)C1=O	1.74
O=C(O)CCC(=O)N1CCN(Cc2ccc3c(c2)OCO3)CC1	11.6
CNC(C)C#Cc1ccc2c(=O)c3c(OC)cccc3oc2c1 (stereo not shown)	0.579

Compound	hERG current change (%, negative = inhibition) at 10uM [%]
CCCN(CCC)Cc1c(C(=O)N/N=C/c2ccc(Br)cc2)nnn1-c1nonc1N	-15.3
COc1ccc(-n2c(SCC(=O)N3CCN(c4ccccc4)CC3)nc3c(c2=O)SCC3)cc1	-70
CCOC(=O)N1CCN(C(=O)c2cc3cc(Cl)ccc3[nH]2)CC1	-15.7
CC(C)C(=O)OCC(=O)Nc1ccc(N=Nc2ccccc2)cc1	4.2
COC(=O)c1cc(S(=O)(=O)NCC2CCN(CCc3ccc(OC)cc3)CC2)c[nH]1	-67
O=C1CC(N2CCN(c3nc4ccccc4s3)CC2)C(=O)N1c1ccc(F)cc1 (stereo not shown)	-53.5
Cc1cccc(N/C(N)=N/c2nc(C)cc(C)n2)c1	-28
CCc1ccc(Nc2nc(N3CCOCC3)nc(N3CCOCC3)n2)cc1.Cl	8.6
Cc1ccc2c(c1)nnn2C1CCN(C(=O)c2ccccc2F)CC1	-18.1
CCCn1c(CC)nc([N+](=O)[O-])c1Sc1ccc(C)cc1	-0.08
COc1cc(CNC(C)C23CC4CC(CC(C4)C2)C3)ccc1OCC(=O)NC(C)(C)C.Cl (stereo not shown)	-4.99
C/C(=N\NC(=O)CNc1ccccc1)c1ccccc1	-12.8
CC(=O)Nc1ccc(N2C(=O)C3C4CC(=O)C(c5ccccc54)C3C2=O)cc1 (stereo not shown)	7.32
Cc1cc(C)nc(N2CCCC(C(=O)NCc3ccc4c(c3)OCO4)C2)n1 (stereo not shown)	20.9
CCCCn1c(N)c(C(=O)OCCOC)c2nc3ccccc3nc21	-42.4
CCCCCCN1CC(=O)N2Cc3[nH]c4ccccc4c3C[C@H]2C1=O	-9.11
CCN1/C(=C/c2ccc3cc(C)ccc3[n+]2CC)Sc2ccc3sccc3c21.[I-]	-44.5
Cc1ccc(NC(=O)N2CCN(C(=O)C3CCCO3)CC2)cc1 (stereo not shown)	9.64
CC(C)N(C(=O)CN1CCC(c2nc3ccccc3[nH]2)CC1)C(C)C	-4.13
COc1ccc(OCC(O)CN2C(=O)c3ccccc3C2=O)cc1 (stereo not shown)	8.41
COc1ccc(C(CNC(=O)c2cccc(NS(=O)(=O)c3ccc(Br)cc3)c2)N(C)C)cc1 (stereo not shown)	-61.5
OC(COc1ccc(F)cc1Cl)CN1CCC(Cc2ccccc2)CC1 (stereo not shown)	-84.6

Compound	hERG current change (%, negative = inhibition) at 10uM [%]
CCN(CC)c1ccc(/C=C/c2ccc3ccc(OC)cc3[n+]2CC)cc1.[I-]	-82
COc1ccc(Br)cc1CNCC1CCCO1 (stereo not shown)	5.7
Cc1ccc(CCNC(=O)C23CN(Cc4ccccc4)CC2C(c2cccc([N+](=O)[O-])c2)=NO3)cc1 (stereo not shown)	-14.8
CC(C)(C)OC(=O)N1CCC(CC2CC(c3ccccc3)=NO2)(C(=O)NCc2ccccc2)CC1 (stereo not shown)	-18.3
CCOc1ccc(C(=O)c2nc3c(n2O)CCCC3)cc1	18.5
CCc1ccc(-c2cc(C(=O)NCCCn3ccnc3)c3ccccc3n2)s1	-73.6
CC(C)(C)NC(=O)C(Cc1ccccc1)N1C(=O)c2ccccc2C1=O (stereo not shown)	6.68
Cc1ccc(NC(=O)c2cc(S(=O)(=O)c3ccccc3)ccc2Cl)cc1	-15.4
C=C(C)C1CC=C(CN2CCC(O)CC2)CC1 (stereo not shown)	-6.28
COc1ccc(C(=O)Nc2c(N)nc(SCC(=O)N3CCCCCC3)[nH]c2=O)cc1OC	0.918
CCCCNC(=O)CC1N=C2c3ccccc3N=C(SCC(=O)Nc3ccccc3C)N2C1=O (stereo not shown)	-0.929
COc1ccc(CCNC(=O)CSCc2ccc([N+](=O)[O-])cc2)cc1OC	-37.5
C=CCn1c(SCC(=O)Nc2ccc(NC(=O)c3ccco3)c(OC)c2)nnc1-c1ccncc1	-6.37
CN(C(=O)COC(=O)C12CC3CC(CC(C3)C1)C2)c1c(N)n(Cc2ccccc2)c(=O)[nH]c1=O	7.54
O=C(CSCc1cccc(CSCC(=O)Nc2ccc3ccccc3c2)n1)Nc1ccc2ccccc2c1	9.54
O=c1[nH]c2ccccc2cc1CN(Cc1cccnc1)S(=O)(=O)c1ccc(Cl)cc1	-56.2
Cc1ccc(NC(=O)CN(C)Cc2cc(=O)n3ccsc3n2)cc1	-7.66
O=S(=O)(c1ccc(Cl)cc1)N1CCN(Cc2c[nH]c3ccccc23)CC1	-18.8
COc1ccc(CCNC(=O)C23CN(Cc4ccccc4)CC2C(c2cccc([N+](=O)[O-])c2)=NO3)cc1 (stereo not shown)	-7.39
CCCN(C(=O)Cc1ccc(S(=O)(=O)N2CCOCC2)s1)c1c(N)n(Cc2ccccc2)c(=O)[nH]c1=O	16.8
Cc1cccc(OCC(=O)N2CCN(Cc3ccc([N+](=O)[O-])cc3)CC2)c1.O=C(O)C(=O)O	-73
Cc1ccc(C(=O)OCC(=O)c2ccc(CC(=O)N3CCOCC3)s2)cc1C	-31.2

Compound	hERG current change (%, negative = inhibition) at 10uM [%]
CCOC(=O)c1cnc2ccc(OC)cc2c1NCCN1CCOCC1	-48.5
COc1ccc(N2CC(C(=O)Nc3nc4ccc(S(C)(=O)=O)cc4s3)CC2=O)cc1 (stereo not shown)	3.32
Cc1sc2ncnc(N3CCC(C(=O)NNC(=O)c4ccc(F)cc4)CC3)c2c1C	-21.9
C=CCN(CC=C)Cc1c(O)ccc2c(=O)c(-c3ccccc3)coc12	-16.9
CC(=O)NC(Cc1ccc(F)c(F)c1)C(=O)NC1CCN(c2c(Cc3ccccc3)c(C)nc3ncnn23)CC1 (stereo not shown)	-58.7
Cc1ccc(NS(=O)(=O)c2c(C)noc2C)cc1	-55.1
CCN1C(=O)C(O)(CC(=O)/C=C/C=C/c2ccccc2)c2ccccc21 (stereo not shown)	-0.629
COc1cccc(N2CCN(C(=O)CCC(=O)N3CCOc4ccc(C)cc43)CC2)c1	-30.3
O=C(O)C(Cc1c[nH]c2ccccc12)N1CCS(=O)(=O)CC1 (stereo not shown)	16.3
O=C(CN1CCC(n2nnc3cc(C(F)(F)F)ccc32)CC1)Nc1ccc2c(c1)OCCO2	-36.5
Cc1nc(SCC(=O)N2CCCCCC2)[nH]c(=O)c1C	19.5
O=C(NCCN1CCN(c2ccc([N+](=O)[O-])cc2)CC1)NCc1ccccc1	-67.7
CC(=O)Nc1cccc(NC(=O)CSc2nnc3ccc(-c4ccncc4)nn23)c1	-17.8
Cc1ccc(C(=O)CN(C(=O)c2ccc(Cl)cc2)N2C(=O)CCC2=O)cc1	-50.7
CCCc1cc(=O)oc2cc(OCc3cc(OC)c(OC)c(OC)c3)c(Cl)cc12	17.4
CN(C)CCn1c(=N)n(CC(O)c2ccc(Cl)c(Cl)c2)c2ccccc21.Cl (stereo not shown)	-66.1
OCCSc1nc2ccccc2n1CCOc1ccccc1	4.02
O=C1CC2(CCN(C(=O)c3ccccc3Br)CC2)Oc2ccccc21	-76.9
O=C(c1ccc2c(=O)n3c(nc2c1)CCCCC3)N1CCCCC1	17.5
O=C(CCC1N=C2c3ccccc3N=C(SCC(=O)NCc3ccco3)N2C1=O)NCc1ccco1 (stereo not shown)	12.7
Cc1sc2ncn(CC(=O)NCc3ccco3)c(=O)c2c1-c1ccccc1	-11.8
Cn1nc(NC(=O)C2CCC2C(=O)O)c2c(F)cccc21 (stereo not shown)	-0.347
